# Source: the supplement of paper PMC12067093, “Discovery and optimisation of a covalent ligand for TRIM25 and its application to targeted protein ubiquitination” (Chemical Science, 2025)
# Of roughly 21,000 targets only a part is listed; those with the largest changes were picked by preference.
# Compound: CC1Cc2ccccc2N1C(=O)C1CCCN(C1)C(=O)CCl (mixture of isomers) [TRIM25 ligand 11 (diastereomer mixture)]
# Test: probe-labelled cysteine peptide fold change vs DMSO (competition) (log2 fold change); higher = less target engagement (more negative = stronger competition)
# Conditions: THP-1, incubation time: 4 h
# 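Further: competitive chemoproteomic profiling in live THP-1 cells with an iodoacetamide desthiobiotin (IA-DTB) probe, comparing probe-labelled peptide intensities in compound-treated cells against DMSO-treated controls.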
# Sequence of UniProt Q9UBS8 (Q9UBS8 whole entry, looked up): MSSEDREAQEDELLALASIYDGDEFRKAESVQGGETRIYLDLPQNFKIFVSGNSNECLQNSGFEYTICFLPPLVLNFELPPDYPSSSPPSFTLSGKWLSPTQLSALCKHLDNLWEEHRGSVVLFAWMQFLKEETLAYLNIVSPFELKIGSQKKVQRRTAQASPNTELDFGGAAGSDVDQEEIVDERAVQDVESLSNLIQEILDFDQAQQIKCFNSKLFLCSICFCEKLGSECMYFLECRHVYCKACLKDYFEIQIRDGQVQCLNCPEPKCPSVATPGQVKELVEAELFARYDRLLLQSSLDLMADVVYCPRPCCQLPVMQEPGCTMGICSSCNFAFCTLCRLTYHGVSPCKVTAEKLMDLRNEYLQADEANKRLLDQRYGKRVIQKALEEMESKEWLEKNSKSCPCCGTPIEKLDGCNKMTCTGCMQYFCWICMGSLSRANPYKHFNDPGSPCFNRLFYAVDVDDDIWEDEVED
# Sequence of UniProt Q9P258 (Q9P258 whole entry, looked up): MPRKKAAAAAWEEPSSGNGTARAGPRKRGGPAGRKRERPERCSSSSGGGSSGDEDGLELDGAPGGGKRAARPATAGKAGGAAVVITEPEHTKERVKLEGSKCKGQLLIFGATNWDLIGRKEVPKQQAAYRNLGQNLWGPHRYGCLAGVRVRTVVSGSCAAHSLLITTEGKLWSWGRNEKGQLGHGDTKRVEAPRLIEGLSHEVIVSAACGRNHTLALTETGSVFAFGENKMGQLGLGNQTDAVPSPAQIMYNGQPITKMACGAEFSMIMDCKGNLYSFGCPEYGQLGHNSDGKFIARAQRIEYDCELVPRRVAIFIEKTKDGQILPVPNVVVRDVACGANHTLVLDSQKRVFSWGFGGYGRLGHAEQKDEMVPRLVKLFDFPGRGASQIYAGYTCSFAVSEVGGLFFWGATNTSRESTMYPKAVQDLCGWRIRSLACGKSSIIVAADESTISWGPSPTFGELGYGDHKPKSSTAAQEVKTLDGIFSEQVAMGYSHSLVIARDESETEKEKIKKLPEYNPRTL
# Sequence of UniProt P35249 (P35249 whole entry, looked up): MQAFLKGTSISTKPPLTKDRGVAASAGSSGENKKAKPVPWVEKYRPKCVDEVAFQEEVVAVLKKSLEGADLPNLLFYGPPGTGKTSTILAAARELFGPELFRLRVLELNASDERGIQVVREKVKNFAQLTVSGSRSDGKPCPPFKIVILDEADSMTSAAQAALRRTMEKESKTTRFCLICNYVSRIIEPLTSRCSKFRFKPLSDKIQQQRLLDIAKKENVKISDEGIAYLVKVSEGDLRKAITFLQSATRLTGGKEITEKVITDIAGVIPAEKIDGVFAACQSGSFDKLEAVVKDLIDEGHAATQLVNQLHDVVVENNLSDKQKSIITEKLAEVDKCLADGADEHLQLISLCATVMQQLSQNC
# Sequence of UniProt O60216 (O60216 whole entry, looked up): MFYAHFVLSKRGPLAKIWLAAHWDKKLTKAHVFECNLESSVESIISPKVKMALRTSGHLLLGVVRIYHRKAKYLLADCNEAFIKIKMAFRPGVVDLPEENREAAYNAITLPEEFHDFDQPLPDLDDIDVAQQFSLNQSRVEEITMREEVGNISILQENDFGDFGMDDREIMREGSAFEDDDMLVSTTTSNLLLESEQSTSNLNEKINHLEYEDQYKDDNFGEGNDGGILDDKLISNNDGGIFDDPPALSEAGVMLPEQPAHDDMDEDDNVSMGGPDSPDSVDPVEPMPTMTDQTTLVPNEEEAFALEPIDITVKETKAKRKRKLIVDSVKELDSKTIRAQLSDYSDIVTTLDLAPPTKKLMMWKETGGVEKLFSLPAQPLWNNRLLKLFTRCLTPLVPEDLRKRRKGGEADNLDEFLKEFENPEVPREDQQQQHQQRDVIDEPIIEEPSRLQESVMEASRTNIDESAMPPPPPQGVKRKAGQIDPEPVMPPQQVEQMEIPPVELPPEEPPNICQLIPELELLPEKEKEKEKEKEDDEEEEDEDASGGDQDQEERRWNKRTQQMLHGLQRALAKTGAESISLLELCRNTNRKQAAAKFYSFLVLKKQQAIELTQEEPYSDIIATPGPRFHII
# Sequence of UniProt Q6NW40 (Q6NW40 whole entry): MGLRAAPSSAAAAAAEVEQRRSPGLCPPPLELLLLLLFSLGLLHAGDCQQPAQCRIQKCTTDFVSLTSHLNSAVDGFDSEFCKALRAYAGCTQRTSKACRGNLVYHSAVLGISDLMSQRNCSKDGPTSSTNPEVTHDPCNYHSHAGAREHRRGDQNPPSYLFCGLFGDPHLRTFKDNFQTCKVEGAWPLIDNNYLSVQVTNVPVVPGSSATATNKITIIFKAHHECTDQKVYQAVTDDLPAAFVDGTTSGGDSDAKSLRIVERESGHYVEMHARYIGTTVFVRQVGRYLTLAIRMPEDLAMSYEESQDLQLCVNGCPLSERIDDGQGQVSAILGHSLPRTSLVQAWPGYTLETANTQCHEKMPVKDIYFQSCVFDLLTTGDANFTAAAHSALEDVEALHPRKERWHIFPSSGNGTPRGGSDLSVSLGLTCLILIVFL
# Sequence of UniProt Q7Z5J4 (Q7Z5J4 whole entry, looked up): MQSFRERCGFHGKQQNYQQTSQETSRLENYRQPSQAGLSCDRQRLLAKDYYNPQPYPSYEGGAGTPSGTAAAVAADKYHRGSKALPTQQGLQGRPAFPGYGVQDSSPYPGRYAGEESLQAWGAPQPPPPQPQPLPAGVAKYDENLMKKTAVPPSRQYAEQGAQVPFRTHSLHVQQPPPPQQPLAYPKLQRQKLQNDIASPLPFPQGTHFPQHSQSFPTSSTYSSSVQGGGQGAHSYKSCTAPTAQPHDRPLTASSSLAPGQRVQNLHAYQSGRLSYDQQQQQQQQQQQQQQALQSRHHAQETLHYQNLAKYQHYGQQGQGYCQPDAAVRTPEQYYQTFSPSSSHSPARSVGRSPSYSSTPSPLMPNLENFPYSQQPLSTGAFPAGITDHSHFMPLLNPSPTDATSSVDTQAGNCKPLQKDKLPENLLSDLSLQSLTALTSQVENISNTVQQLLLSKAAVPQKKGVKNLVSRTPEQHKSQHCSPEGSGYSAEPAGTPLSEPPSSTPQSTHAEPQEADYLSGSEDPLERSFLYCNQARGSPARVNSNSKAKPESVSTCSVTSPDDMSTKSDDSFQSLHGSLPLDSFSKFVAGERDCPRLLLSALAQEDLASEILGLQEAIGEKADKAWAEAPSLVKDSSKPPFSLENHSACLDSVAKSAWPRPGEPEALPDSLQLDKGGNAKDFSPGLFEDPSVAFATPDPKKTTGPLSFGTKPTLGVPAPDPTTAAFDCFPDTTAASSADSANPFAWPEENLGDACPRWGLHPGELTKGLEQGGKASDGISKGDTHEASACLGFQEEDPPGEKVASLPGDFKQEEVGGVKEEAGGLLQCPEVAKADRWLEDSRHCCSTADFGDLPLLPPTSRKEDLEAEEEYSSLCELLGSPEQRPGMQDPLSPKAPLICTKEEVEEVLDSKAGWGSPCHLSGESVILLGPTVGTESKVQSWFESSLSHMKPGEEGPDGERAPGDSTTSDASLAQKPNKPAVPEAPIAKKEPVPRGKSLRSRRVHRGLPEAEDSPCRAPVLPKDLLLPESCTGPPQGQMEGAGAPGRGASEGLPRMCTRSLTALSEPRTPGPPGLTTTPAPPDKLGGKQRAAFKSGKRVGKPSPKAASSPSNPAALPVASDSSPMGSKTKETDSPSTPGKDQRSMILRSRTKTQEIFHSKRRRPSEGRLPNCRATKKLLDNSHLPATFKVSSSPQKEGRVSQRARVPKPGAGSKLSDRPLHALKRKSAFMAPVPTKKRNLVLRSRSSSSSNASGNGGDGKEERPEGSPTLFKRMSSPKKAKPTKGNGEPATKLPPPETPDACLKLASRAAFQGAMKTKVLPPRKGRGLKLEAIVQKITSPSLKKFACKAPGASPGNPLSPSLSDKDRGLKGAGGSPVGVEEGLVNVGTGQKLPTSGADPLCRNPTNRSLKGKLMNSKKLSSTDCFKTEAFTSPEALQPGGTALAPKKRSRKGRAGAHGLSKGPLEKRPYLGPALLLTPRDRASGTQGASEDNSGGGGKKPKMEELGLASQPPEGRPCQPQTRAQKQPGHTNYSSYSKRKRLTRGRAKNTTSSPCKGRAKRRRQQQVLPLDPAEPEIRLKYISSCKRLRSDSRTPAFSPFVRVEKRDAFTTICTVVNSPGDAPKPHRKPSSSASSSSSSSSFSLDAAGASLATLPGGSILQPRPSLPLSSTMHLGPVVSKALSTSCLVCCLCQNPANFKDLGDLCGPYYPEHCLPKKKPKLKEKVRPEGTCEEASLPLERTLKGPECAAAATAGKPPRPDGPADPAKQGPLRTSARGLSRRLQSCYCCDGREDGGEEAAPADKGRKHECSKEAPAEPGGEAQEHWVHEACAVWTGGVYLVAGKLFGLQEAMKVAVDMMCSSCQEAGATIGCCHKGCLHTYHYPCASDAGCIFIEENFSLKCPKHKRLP
# Sequence of UniProt P84095 (P84095 whole entry, looked up): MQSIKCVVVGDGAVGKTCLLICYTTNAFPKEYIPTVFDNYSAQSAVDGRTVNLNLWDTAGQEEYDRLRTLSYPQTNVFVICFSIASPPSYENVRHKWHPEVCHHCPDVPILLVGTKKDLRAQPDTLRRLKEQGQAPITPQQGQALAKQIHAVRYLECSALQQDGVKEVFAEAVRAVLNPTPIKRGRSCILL
# Sequence of UniProt P62834 (P62834 whole entry, looked up): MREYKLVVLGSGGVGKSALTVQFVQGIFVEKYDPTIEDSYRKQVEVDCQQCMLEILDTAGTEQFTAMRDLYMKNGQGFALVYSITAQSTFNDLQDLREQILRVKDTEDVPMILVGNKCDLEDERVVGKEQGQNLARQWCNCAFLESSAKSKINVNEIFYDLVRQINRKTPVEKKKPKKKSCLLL
# Sequence of UniProt Q06323 (Q06323 whole entry, looked up): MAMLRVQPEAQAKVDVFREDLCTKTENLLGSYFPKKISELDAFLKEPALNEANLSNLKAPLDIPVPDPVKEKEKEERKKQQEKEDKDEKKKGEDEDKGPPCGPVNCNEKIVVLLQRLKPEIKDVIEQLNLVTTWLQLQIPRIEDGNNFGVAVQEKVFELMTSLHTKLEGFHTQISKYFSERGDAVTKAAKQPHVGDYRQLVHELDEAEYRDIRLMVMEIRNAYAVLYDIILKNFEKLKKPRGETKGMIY
Target,probe-labelled cysteine peptide fold change (10 µM),probe-labelled cysteine peptide fold change (50 µM)
RNPEP_Q9H4A4_85_LDSHPCLEVTAAALR (UniProt Q9H4A4),0.0713,-0.0588
RANBP2_P49792_3221_ITITECGQI (UniProt P49792),-0.127,0.249
RBM4B_Q9BQ04_31_VLECDIIK<|>RBM4_Q9BWF3_31_VLECDIIK (UniProt Q9BWF3+Q9BQ04),-0.00323,-0.0431
RANBP3_Q9H6Z4_249_NESSNASEEEACEK (UniProt Q9H6Z4),0.387,-0.572
RHOG_P84095_105_WHPEVCHHCPDVPILLVGTKK (UniProt P84095),-0.292,-0.278
RPL30_P62888_52_LVILANNCPALR (UniProt P62888),0.0216,0.142
RAI1_Q7Z5J4_899_APLICTK (UniProt Q7Z5J4),-0.024,-0.376
RABGEF1_Q9UJ41_359_RDLSIEEQSECAQDFYHNVAER (UniProt Q9UJ41),0.648,-0.0585
RCC2_Q9P258_280_GNLYSFGCPEYGQLGHNSDGK (UniProt Q9P258),0.288,-0.207
RABL6_Q3YEC7_172_VPTHVPVCVLGNYR (UniProt Q3YEC7),0.0329,0.101
RGMB_Q6NW40_226_ITIIFKAHHECTDQK (UniProt Q6NW40),-0.5,-0.619
RABEP1_Q15276_350_IPVVCALTQEESSAQLSNEEEHLDSTR (UniProt Q15276),-0.0072,-0.0899
RAB3GAP1_Q15042_783_HLLPCVIHAAVLK (UniProt Q15042),-0.107,-0.00935
RANBP3_Q9H6Z4_406_VEVITGEEAESNVLQMQCK (UniProt Q9H6Z4),0.0311,0.26
PTPN12_Q05209_343_SCLVEGDAK (UniProt Q05209),0.155,-0.0495
PSMD6_Q15008_188_VYQGLYCVAIR (UniProt Q15008),-0.0246,0.231
RNF14_Q9UBS8_350_LTYHGVSPCK (UniProt Q9UBS8),0.114,0.116
RAP1A_P62834_118_DTEDVPMILVGNKCDLEDERVVGK (UniProt P62834),-0.603,-0.364
RFC4_P35249_180_FCLICNYVSR (UniProt P35249),-0.16,-0.0464
PSME1_Q06323_101_KKGEDEDKGPPCGPVNCNEK (UniProt Q06323),-0.56,-0.596
RAB3GAP1_Q15042_873_FVSCLLEQPEVLVTGAGR (UniProt Q15042),0.274,0.33
RAD21_O60216_35_AHVFECNLESSVESIISPK (UniProt O60216),0.0257,0.111
RBM22_Q9NW64_74_TEVCQTCSK (UniProt Q9NW64),-0.0386,-0.0803
RASAL3_Q86YV0_447_LCGALEPALPAQAK (UniProt Q86YV0),0.119,0.0549
